Results published in PubChem BioAssay AID887 (National Center for Advancing Translational Sciences (NCATS), 2007).
The whole screen tested about 74,000 compounds, of which about 1,100 (1.5%) were called active. Where a call stands in place of a potency, no number is given. Not shown: some 5% with an inconclusive outcome. The call rests on the fitted dose curve; in most records, active means well fitted inhibition curve with a large enough effect; inconclusive means small, poorly fitted or top-dose-only effect; inactive means no such curve, though single readings can be large or run the other way. Many of the other results were omitted from the sample, so actives are more common in it than they were.
Further: nearly all actives have a fitted effect of over 55% in size.
Potency means the concentration at half of the fitted maximal effect.

The compounds below were run against Polyunsaturated fatty acid lipoxygenase ALOX15 (Homo sapiens) (UniProt P16050) (assay: qHTS Assay for Inhibitors of 15-hLO (15-human lipoxygenase)). Settings: purified 15hLO-1, xylenol orange hydroperoxide absorbance; series mostly up to 57.1 µM.
Chain of Polyunsaturated fatty acid lipoxygenase ALOX15 (Homo sapiens) (P16050 whole entry, looked up): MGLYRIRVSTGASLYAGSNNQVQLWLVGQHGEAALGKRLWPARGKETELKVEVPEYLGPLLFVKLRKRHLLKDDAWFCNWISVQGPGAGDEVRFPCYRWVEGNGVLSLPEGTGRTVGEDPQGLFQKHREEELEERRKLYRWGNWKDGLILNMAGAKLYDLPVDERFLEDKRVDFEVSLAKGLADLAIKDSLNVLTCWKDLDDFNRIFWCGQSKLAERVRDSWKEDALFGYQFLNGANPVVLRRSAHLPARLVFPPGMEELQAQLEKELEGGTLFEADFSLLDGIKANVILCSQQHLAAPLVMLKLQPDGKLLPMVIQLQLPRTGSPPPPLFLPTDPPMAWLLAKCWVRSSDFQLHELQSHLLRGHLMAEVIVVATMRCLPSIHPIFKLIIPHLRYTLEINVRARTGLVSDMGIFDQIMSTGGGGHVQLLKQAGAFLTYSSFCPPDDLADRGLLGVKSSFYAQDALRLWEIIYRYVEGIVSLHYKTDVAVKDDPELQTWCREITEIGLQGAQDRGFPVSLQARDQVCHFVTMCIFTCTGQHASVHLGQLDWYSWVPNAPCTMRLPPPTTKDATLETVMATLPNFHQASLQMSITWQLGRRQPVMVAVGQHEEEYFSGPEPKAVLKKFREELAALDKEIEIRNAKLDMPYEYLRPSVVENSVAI
In short: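 40 nM 15hLO-1 + cpd, 15 min RT; start w/ 50 uM AA (final), 6 min RT; stop/detect w/ 200 uM XO + 300 uM Fe(II) in 50 mM H2SO4, 30 min; A573/A405. Buffer 25 mM Hepes pH 7.5, 0.01% Triton X-100. No-enzyme wells as negative control.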
For `CC1(C)OC(C(O)(c2ccccc2)c2ccccc2)C(C(O)(c2ccccc2)c2ccccc2)O1` (stereo unspecified), the activity change, negative = inhibition was 14.5% [at 11.4 µM] (inactive).
`CC(CCC(=O)O)C1CCC2C3C(O)C[C@@H]4CC(O)CC[C@@]4(C)C3CC[C@@]12C` (stereo partly specified) was tested, and the activity change, negative = inhibition was “inactive”.
For `COCn1c(COc2ccccc2)nc2ccccc21`, the activity change, negative = inhibition was -9.11% [at 11.4 µM] (inactive).
`COC(=O)CC1C(C)(C)C(OC(C)=O)C2CC3=C4CC(=O)OC(c5ccoc5)[C@]4(C)CCC3[C@@]1(C)C2=O` (stereo partly specified) was tested, and the activity change, negative = inhibition was “inactive”.
In the case of `N#CC(C(=O)c1ccc(S(=O)(=O)N2CCCCCC2)cc1)c1nc2ccccc2[nH]1` (stereo unspecified), the activity change, negative = inhibition is reported as “inactive”.
`Cc1ccc(C(C(=O)NC2CCCCC2)N(C(=O)c2csnn2)C2CC2)o1` (stereo unspecified) was tested, and the activity change, negative = inhibition was “inactive”.
`Cc1c(O)cc(O)c2c(=O)c(-c3ccc(O)cc3)coc12` was tested, and the activity change, negative = inhibition was “inactive”.
With `CN(C)CCCCNC(=O)c1ccc(Cc2nc3ccccc3[nH]2)cc1` the activity change, negative = inhibition was “inactive”.
`O=C1NS(=O)(=O)c2ccccc21` was tested, and the activity change, negative = inhibition was “inactive”.
`Cc1cc(C)c2nc(N3CCCC3)c(C#N)cc2c1` was tested, and the Potency was 2 µM (active).
With `Nc1nnc(SCCN2C(=O)c3ccccc3S2(=O)=O)s1` the activity change, negative = inhibition was “inactive”.
`CC1CC[C@@]23CCC4(C)[C@@]5(C)CCC6C(C)(C)C(O)CC[C@@]6(C)C5C=C[C@@]4(OC2=O)C3C1C` (stereo partly specified) was tested, and the activity change, negative = inhibition was “inactive”.
`COc1cc(C(=O)Nc2oc(-c3ccccc3)c(-c3ccccc3)c2C#N)cc(OC)c1OC` was tested, and the activity change, negative = inhibition was “inactive”.
In the case of `CC1OC(OCC2OC(Oc3c(-c4ccc(O)c(O)c4)oc4cc(O)cc(O)c4c3=O)C(O)C(O)C2O)[C@@H](O)C(O)C1O` (stereo partly specified), the activity change, negative = inhibition is reported as “inactive”.
`Cc1cc(C(=O)Nc2c(C)n(C)n(-c3ccccc3)c2=O)cs1` was tested, and the Potency was 1.58 µM (active).
For `O=C1[C@H]2[C@H]3[C@H](O)[C@H](O)C/C(=N/OCc4ccccc4)[C@H]3CC[C@@H]2C(=O)N1Cc1ccccc1`, the activity change, negative = inhibition was 6.17% [at 11.4 µM] (inactive).
For `CCOC(=O)Cn1c(N)c(C(=O)OC)sc1=S`, the activity change, negative = inhibition was “inactive”.
With `CC/C=C/C/C=C/C/C=C/CCCCCCCC(=O)OCC` the Potency was 2.51 µM (active).
`OCCCNC(c1ccccc1)c1ccc(O)cc1` (stereo unspecified) was tested, and the activity change, negative = inhibition was “inactive”.
`Cc1cc(C)cc(C#CC2C=CC(Oc3ccc(C4CCCC4)cc3)C(CO)O2)c1` (stereo unspecified) was tested, and the activity change, negative = inhibition was -14.1% [at 11.4 µM] (inactive).
In the case of `CN(C)CCc1c[nH]c2ccc(Cn3cncn3)cc12`, the activity change, negative = inhibition is reported as “inactive”.
For `C=CCn1c(SCC(=O)Nc2nc3ccccc3s2)nnc1-c1ccccc1O`, the Potency was 25.1 µM (active).
`C=CCSc1nc2c(c(=O)[nH]1)C(C(C)C)C(C#N)=C(N)O2` (stereo unspecified) was tested, and the activity change, negative = inhibition was “inactive”.
In the case of `CCCNC(=O)OC[C@@H]1O[C@H](c2ccccc2)C=C[C@@H]1Oc1ccc(OC)cc1`, the activity change, negative = inhibition is reported as 6.55% [at 11.4 µM] (inactive).
`CCCS(=O)(=O)C(=C1Nc2ccccc2N1)S(=O)(=O)CCC` was tested, and the activity change, negative = inhibition was “inactive”.
`CC(=O)OCC(=O)[C@@]1(O)CCC2C3CCC4=CC(=O)CC[C@]4(C)C3C(=O)C[C@]21C` (stereo partly specified) was tested, and the activity change, negative = inhibition was “inactive”.
